# Most compounds without a hit are left out; they make up all but 6.3% or so of the library.
# Mdm2 MdmX PPI = inhibitors of human Mdm2-MdmX association, primary screen, cell-based, luminescence, split luciferase, SaOS-2, uHTS. inhibition, % at 8 µM. Protein Mdm4 (Homo sapiens) + E3 ubiquitin-protein ligase Mdm2 (Homo sapiens), …. SaOS-2 split-luciferase Mdm2/MdmX complementation. actives 3% (n = 330,000);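 active = inhibition of at least 50% at 8 µM in the primary screen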
# Target sequence (O15151 whole entry, looked up): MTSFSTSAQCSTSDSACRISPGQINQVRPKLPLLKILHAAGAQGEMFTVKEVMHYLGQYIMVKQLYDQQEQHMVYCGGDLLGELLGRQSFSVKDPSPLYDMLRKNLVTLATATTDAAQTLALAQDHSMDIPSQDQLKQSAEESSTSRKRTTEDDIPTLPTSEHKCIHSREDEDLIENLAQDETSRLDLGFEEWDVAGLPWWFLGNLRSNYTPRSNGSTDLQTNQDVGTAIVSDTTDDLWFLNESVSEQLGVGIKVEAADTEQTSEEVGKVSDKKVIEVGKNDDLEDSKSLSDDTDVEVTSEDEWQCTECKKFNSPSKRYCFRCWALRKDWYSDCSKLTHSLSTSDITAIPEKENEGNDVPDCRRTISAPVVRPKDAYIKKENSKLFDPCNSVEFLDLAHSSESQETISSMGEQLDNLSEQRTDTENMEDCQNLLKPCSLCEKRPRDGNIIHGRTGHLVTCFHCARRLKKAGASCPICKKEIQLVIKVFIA
# Target sequence (Q00987 whole entry, looked up): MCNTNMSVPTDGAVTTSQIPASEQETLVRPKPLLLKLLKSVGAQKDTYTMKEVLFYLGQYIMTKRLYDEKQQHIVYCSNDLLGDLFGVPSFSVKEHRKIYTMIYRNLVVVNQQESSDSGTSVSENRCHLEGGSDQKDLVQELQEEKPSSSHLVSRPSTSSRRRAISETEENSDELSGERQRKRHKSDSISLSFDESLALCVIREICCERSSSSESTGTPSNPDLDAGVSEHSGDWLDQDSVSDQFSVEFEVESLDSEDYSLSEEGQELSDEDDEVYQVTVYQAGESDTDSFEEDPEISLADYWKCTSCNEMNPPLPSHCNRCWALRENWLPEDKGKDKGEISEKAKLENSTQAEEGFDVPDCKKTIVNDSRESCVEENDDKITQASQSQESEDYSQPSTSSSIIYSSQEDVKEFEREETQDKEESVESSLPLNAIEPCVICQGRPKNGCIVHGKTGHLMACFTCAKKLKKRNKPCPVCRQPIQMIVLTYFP
# MPTP block = mitochondrial permeability transition pore inhibitors, primary screen, biochemical, isolated mouse mitochondria, absorbance; Ca2+ swelling absorbance, 30 min; inhibition, % at 10 µM; actives 1.4% (n = 360,000); AID 602449, 2012;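 active = inhibition of 50% or more, scaled per plate between neutral and stimulator controls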;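 also: 0% = DMSO wells given calcium and 100% = 1 mM EGTA wells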
# tim10-1 inh = growth inhibitors of tim10-1 mutant yeast, primary screen, luminescence, uHTS; S. cerevisiae tim10-1 ts strain growth, BacTiter-Glo, 24 h; inhibition, % at 20 µM; actives 2.2% (n = 330,000); AID 463190, 2010;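 active = inhibition of at least 40%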;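 also: mutant grown at 25 °C; 0% = DMSO wells with yeast and 100% = wells holding no yeast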
# tim23-1 inh = growth inhibitors of tim23-1 mutant yeast, primary screen, luminescence, uHTS; inhibition, % at 20 µM; S. cerevisiae tim23-1 growth, BacTiter-Glo luminescence, 24 h; actives 1.3% (n = 330,000); AID 463212, 2010;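 active = growth inhibition of the mutant yeast at or above 50%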;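 also: temperature-sensitive mutant grown at 25 °C; plate controls were DMSO-treated mutant yeast for no effect and medium wells lacking yeast for full effect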
# TIM10 inh = growth inhibitors of isogenic TIM10 control yeast, primary screen, counter-screen for tim10-1 yeast inhibitor project, luminescence, uHTS. inhibition, % at 10 µM. actives 1.4% (n = 330,000). AID 463195, 2010. S. cerevisiae TIM10 strain growth, BacTiter-Glo luminescence, 24 h;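 active = inhibition of 40% or more at the single tested concentration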;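 also: wild-type TIM10 isogenic control strain grown at permissive 25 °C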
# Mdm2-MdmX conf = Mdm2-MdmX complex disruptors, retested hits, confirmation, luminescence, single concentration; shares compounds with Mdm2 MdmX PPI; inhibition, % at 8 µM; Mdm2-MdmX binding, luminescent assay; actives 55% (n = 10,000); in the data active = inhibition above about 40%
# Full FLuc ctr = full-length luciferase signal inhibition, confirmation, counter-screen for Mdm2/MdmX interaction inhibitor project, cell-based, single concentration, SaOS-2. shares compounds with Mdm2 MdmX PPI. SaOS-2 full-length luciferase counterscreen, luminescence. inhibition, % at 8 µM. actives 77% (n = 6,200). AID 504607, 2011;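 active = mean inhibition at 8 µM reaching about 37%, which flags the compound as non-specific, limit read from the data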;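 also: p53-null SaOS-2 cells with luciferase driven by a doxycycline-inducible promoter; compound on cells about two nights before reading with doxycycline added after day one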
# Active calls of the source: *; . = no result given.
SMILES,Mdm2 MdmX PPI,MPTP block,tim10-1 inh,tim23-1 inh,TIM10 inh,Mdm2-MdmX conf,Full FLuc ctr
COC(=O)C1=C(c2cc3ccccc3s2)C[C@@H]2CC[C@H]1N2C(=O)N1CCOCC1,54.8*,-0.5,12.6,20.8,13.5,55.0*,55.5*
Clc1cccc(N2Cc3ccccc3-n3nncc3C2)c1,.,-1.1,.,.,.,.,.
CCOc1ccc(-c2cc(C)[n+](CCO)c(-c3ccc(OCC)cc3)c2)cc1,20.8,-0.7,24.2,18.2,30.8,.,.
COc1cc2nc(CN3CC=C(c4ccccc4)CC3)[nH]c(=O)c2cc1OC,78.6*,2.3,15.5,23.0,-1.8,68.4*,113.0*
C/C=C(\C)C(=O)N[C@@H](c1ccccc1)[C@@H](O)C(=O)O[C@H]1C[C@@]2(O)[C@@H](OC(=O)c3ccccc3)C3[C@](C)(C(=O)[C@H](O)C(=C1C)C2(C)C)[C@@H](O)C[C@H]1OC[C@@]31OC(C)=O (stereo partly specified),53.3*,0.2,11.2,-10.7,7.2,64.8*,41.0*
Cc1c(C(=O)c2cccc3ccccc23)c2cccc3c2n1[C@H](CN1CCOCC1)CO3,91.5*,-1.2,9.4,42.0,5.1,57.4*,93.5*
CC(C)[C@H]1C(=O)O[C@H](C(C)C)C(=O)N(C)[C@@H](C(C)C)C(=O)O[C@H](C(C)C)C(=O)N(C)[C@@H](C(C)C)C(=O)O[C@H](C(C)C)C(=O)N1C,95.3*,-1.1,26.2,16.8,13.9,88.2*,48.5*
COc1ccc(-c2ccc3c(c2)CNCc2cnnn2-3)cc1,.,0.1,.,.,.,.,.
CCC1C=CC=CC[C@H](C)[C@@H](O)[C@](C)(O)C(=O)[C@@H](C)[C@H](O)[C@@H](C)C(=O)[C@H](C)[C@@H](O)[C@H](C)C=CC(=O)OC2[C@@H](C)C(CC1)OC1(CC[C@@H](C)C(C[C@H](C)O)O1)[C@@H]2C (stereo partly specified),100.4*,.,31.4,46.2,12.7,55.8*,49.6*
CCCCCCn1c(N)c(C(=O)NCCN2CCOCC2)c2nc3ccccc3nc21,58.3*,0.9,8.3,12.4,29.0,32.2,.
COc1ccc2c(c1)[nH]c1c(C)nccc12,89.6*,-4.8,-20.8,7.4,6.8,90.5*,22.6
Nc1ncnc2c1ccn2[C@@H]1O[C@H](CO)[C@@H](O)[C@H]1O,100.3*,-0.4,-10.5,-9.2,-0.8,100.2*,50.1*
COC(=O)C1=C(c2ccc(OCc3ccccc3)cc2)C[C@@H]2CC[C@H]1N2C(=O)NCCc1ccc(F)cc1,.,-0.6,.,.,.,.,.
Cc1cc(-c2ccccc2)cc(-c2ccccc2)[n+]1CCc1ccccc1,60.7*,1.1,14.3,-3.9,15.3,11.8,.
Cc1ccc(Cn2nnnc2CN2CCC(n3nnc4cc(C(F)(F)F)ccc43)CC2)cc1,70.6*,4.2,36.1,18.3,33.2,28.1,.
S=C=Nc1cccc(C2(N3CCCCC3)CCCCC2)c1,69.3*,40.5,16.6,12.0,-7.4,22.8,.
O=c1[nH]c2ccccc2n1C1CCN(Cc2ccc(-c3nc4ccc(F)cc4nc3-c3ccccc3)cc2)CC1,.,1.7,.,.,.,.,.
COC(=O)C1=C(c2ccc(OCc3ccccc3)cc2)C[C@@H]2CC[C@H]1N2C(=O)NC1CCN(Cc2ccccc2)CC1,85.5*,2.8,14.9,25.0,6.0,53.8*,61.6*
CN1C(=O)C[N+]([O-])=C(c2ccccc2)c2cc(Cl)ccc21,.,-1.1,.,.,.,.,.
COC(=O)C1=C(c2ccc(F)cc2F)C[C@@H]2CC[C@H]1N2C(=O)NC1CCCCC1,6.5,0.3,2.6,21.1,5.6,.,.
C[C@@H]1CN([C@@H](C)CO)C(=O)CCCn2cc(nn2)CO[C@H]1CN(C)C(=O)Oc1ccc2ccccc2c1,.,-1.3,.,.,.,.,.
CCOc1ccc(-c2cc(C)[n+](CCc3ccc(OC)c(OC)c3)c(-c3ccc(OCC)cc3)c2)cc1,80.6*,-1.5,37.2,-1.6,13.7,61.4*,35.8
CC1=C(C)CN2CC(C#N)=C(N)C2C1 (stereo unspecified),.,0.7,.,.,.,.,.
Fc1cccc(-c2ccc3c(c2)CNCc2cnnn2-3)c1,.,0.3,.,.,.,.,.
CCCCCCCSc1cc(OC)c(CCNC)cc1OC,52.6*,11.3,-38.5,-4.3,17.9,25.6,.
SMILES,Mdm2 MdmX PPI,MPTP block,tim10-1 inh,tim23-1 inh,TIM10 inh,Mdm2-MdmX conf,Full FLuc ctr
COC(=O)C1=C(c2ccc(-c3ccccc3)c(F)c2)C[C@@H]2CC[C@H]1N2C(=O)NC1CCCCC1,69.2*,0.2,12.9,24.2,15.2,41.3*,64.0*
COc1ccc(CCNC(=O)c2c(N)n(CCN3CCOCC3)c3nc4ccccc4nc23)cc1OC,53.9*,-0.6,29.4,24.5,15.9,28.5,.
N=c1c2c(n(Cc3ccc(Cl)cc3Cl)c3c1CCC3)CCCC2,82.2*,-0.4,-45.8,-220.8,-28.5,36.9,58.9*
C[n+]1c(-c2ccccc2)cc(-c2ccc(O)cc2)cc1-c1ccccc1,16.0,3.7,12.8,28.9,-5.2,.,.
Cc1ccc(C)c(NP(=O)(Oc2ccccc2)Oc2ccccc2)c1,57.9*,0.6,6.4,28.7,11.4,71.8*,68.1*
CC(C)S(=O)(=O)N1Cc2ccccc2-n2nncc2C1,.,-1.1,.,.,.,.,.
CN[C@@H]1C[C@@H](c2ccc(Cl)c(Cl)c2)c2ccccc21,82.2*,.,19.7,12.2,17.1,36.5,.
CC(C)(C)c1nc(N2CCN(C(=O)c3ccco3)CC2)c2nnn(Cc3ccccc3Cl)c2n1,57.4*,1.3,12.3,27.3,11.7,9.2,.
O=C1NCN(c2ccccc2)C12CCN(C(CCc1ccccc1)c1nnnn1C1CCCC1)CC2 (stereo unspecified),.,1.8,.,.,.,.,.
O=C1c2ccccc2-n2nnc(-c3ccccc3)c2C2c3cc(Br)ccc3CCN12 (stereo unspecified),.,0.8,.,.,.,.,.
C=C(CO)CC1CC(O)[C@]2(C)OC3CC4OC5C[C@]6(C)O[C@]7(C)CCC8OC9C[C@]%10(C)OC%11C(C)=CC(=O)OC%11CC%10OC9C[C@@H](C)C8OC7CC6O[C@]5(C)C/C=C\C4OC3CC2O1 (stereo partly specified),31.5,-1.6,30.0,30.4,4.0,.,.
COc1ccc(-n2nnnc2C(CCc2ccccc2)N2CCC(n3c(=O)[nH]c4ccccc43)CC2)cc1 (stereo unspecified),.,-0.6,.,.,.,.,.
CCCC1(CCC)C(=O)NC(=Nc2ccccc2)NC1=O,8.5,2.1,17.3,18.1,-8.9,.,.

# Screening results as filed in PubChem BioAssay.
